From PubChem BioAssay
Inconclusive results are not listed. Activity calls are given as the source filed them.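 Rule for the calls, unless noted: active = viability at or under a set limit in both replicates, limit being median viability minus 3 SD (cut at about 48% in these data, passing the limit was not always enough); inconclusive = at or under the limit in just one replicate; inactive = at or above the limit in both replicates.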

Columns and labels:
[1] = reducers of endogenous Her2 protein level, primary screen, SKBR3 breast tumor cells, AlphaScreen, ATP viability (AID 461;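 active = Her2 level under about 52% in both replicate screens, with viability over 70% of control, limit read from the data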;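 for Her2 level: lower value means less Her2 protein in the cells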;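 for viability: percent of carrier control wells set as 100% viability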); details: 18-24 h, measured here: SKBR3 viability, ATP luminescence, at 10 µM
[2] = molecular target: Receptor tyrosine-protein kinase erbB-2 (Homo sapiens) (UniProt P04626); assay: as above; details: 18-24 h, at 10 µM, stronger effect = lower value
Receptor tyrosine-protein kinase erbB-2 (Homo sapiens), sequence (P04626 whole entry, looked up): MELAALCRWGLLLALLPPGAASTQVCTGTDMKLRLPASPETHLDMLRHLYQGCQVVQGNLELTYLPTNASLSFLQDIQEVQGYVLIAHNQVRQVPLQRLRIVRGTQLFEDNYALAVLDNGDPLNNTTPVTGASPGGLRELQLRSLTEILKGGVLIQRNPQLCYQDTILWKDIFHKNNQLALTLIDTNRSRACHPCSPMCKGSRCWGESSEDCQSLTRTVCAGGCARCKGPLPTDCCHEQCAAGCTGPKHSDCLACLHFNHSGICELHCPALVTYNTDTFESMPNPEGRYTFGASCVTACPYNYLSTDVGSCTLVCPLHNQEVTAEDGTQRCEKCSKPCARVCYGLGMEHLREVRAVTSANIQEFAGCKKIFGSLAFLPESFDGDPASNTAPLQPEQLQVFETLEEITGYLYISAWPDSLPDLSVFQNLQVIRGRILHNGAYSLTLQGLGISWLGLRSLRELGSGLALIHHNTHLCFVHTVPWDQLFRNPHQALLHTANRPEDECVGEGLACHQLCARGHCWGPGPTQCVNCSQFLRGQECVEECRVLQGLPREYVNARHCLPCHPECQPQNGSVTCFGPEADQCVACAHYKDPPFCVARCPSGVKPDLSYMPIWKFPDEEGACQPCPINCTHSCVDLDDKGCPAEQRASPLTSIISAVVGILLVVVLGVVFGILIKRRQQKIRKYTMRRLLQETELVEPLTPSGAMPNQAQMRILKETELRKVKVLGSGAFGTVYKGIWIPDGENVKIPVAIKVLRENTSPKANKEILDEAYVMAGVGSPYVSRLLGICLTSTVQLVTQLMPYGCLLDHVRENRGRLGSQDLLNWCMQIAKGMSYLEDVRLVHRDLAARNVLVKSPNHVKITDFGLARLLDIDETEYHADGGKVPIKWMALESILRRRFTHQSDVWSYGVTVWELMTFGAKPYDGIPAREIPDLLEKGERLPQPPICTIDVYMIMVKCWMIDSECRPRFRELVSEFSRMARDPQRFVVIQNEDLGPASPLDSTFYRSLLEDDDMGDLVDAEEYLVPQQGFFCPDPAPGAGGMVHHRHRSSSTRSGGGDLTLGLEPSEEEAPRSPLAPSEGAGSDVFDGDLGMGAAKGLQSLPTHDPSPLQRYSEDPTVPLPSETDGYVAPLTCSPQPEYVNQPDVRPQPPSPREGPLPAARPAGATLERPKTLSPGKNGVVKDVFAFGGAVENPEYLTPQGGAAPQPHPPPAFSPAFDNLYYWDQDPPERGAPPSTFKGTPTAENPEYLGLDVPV

[3] = SK-BR-3 cell growth inhibitors, pilot screen, 24 h, human (AID 572;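 active = viability at or below 10% of carrier control in both of two separate runs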;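 note: compound exposure lasted between 18 and 24 h rather than exactly 24 h; 100% = carrier-treated control wells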); details: SK-BR-3 viability, CellTiter-Glo luminescence, at 10 µM, stronger effect = lower value
[4] = HUVEC growth inhibition – cell-based, human, primary screen (AID 575;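 active = viability at or below 30% in both replicate assays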;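 note: 100% = median of untreated cell wells with 0.1% DMSO on each plate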); details: HUVEC proliferation, CellTiter-Glo luminescence, 72 h; at 10 µM; stronger effect = lower value
[5] = growth inhibitors of H69AR lung tumor, primary screen, human, duplicate replicates (AID 580); details: H69AR lung tumor cells viability, ATP luminescence, 72 h; at 10 µM; stronger effect = lower value;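 note: 100% = mean luminescence of untreated wells and 0% = no signal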
[6] = reversal of MRP1-mediated doxorubicin resistance, pilot screen, H69AR cells, doxorubicin co-treatment (AID 601;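 active = viability loss from added drug above about 55%, and viability with drug at most 40%, in both replicates, limit read from the data, passing the limit was not always enough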); details: CellTiter-Glo, 72 h, at 10 µM; for differential viability (reversal): stronger effect = higher value
[7] = 384-well plate pilot, post-Golgi transport modulator project, inhibition of yeast transport mutant growth (AID 636; in the data active = inhibition above about 31%); details: absorbance 615 nm, about 18 h, stronger effect = higher value
[8] = growth suppression of yeast trafficking mutant, preliminary HTS, modulators of trafficking downstream of Golgi apparatus project, 1536-format plate, OD 615 nm (AID 637; in the data active = inhibition above about 30%); details: yeast transport mutant growth, absorbance 615 nm, 18 h; stronger effect = higher value
[9] = OD615 S. cerevisiae growth inhibition, permissive medium, pilot counter-assay, permissive growth control for S. cerevisiae lifespan shortening project (AID 705;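 active = growth inhibition above 25% in both replicates, a cutoff set 3 SD above the mean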); details: OD615, 24 h, at 10 µM, stronger effect = higher value
[10] = Restrictive medium S. cerevisiae growth inhibition, OD615, pilot screen of yeast lifespan reduction project, restrictive growth control (AID 706;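 active = growth inhibition above a set limit, 3 SD over mean compound inhibition, in both replicates, cut at about 43% in these data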;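 note: modified DeaD lifespan yeast strain shifted to restrictive glucose medium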); details: OD615, 48 h, at 10 µM, stronger effect = higher value
[11] = viability gain of MRP-1-high H69AR cells under doxorubicin, pilot screen, MRP-1 activator project, CellTiter-Glo, duplicate (AID 807;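 active = viability increase at or above a cutoff of the median across tested compounds plus 3 SD, cut at about 8.5% in these data, passing the limit was not always enough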;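 note: compound pretreatment 18-22 h then 72 h combined with doxorubicin; 0% = doxorubicin alone and 100% = vehicle without doxorubicin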); details: H69AR viability with doxorubicin, CellTiter-Glo luminescence; at 10 µM; stronger effect = higher value
[12] = growth suppression of beta-catenin knockout HCT116, pilot screen, human colon tumor cells (AID 823;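 active = cell viability at or below a set limit in both duplicate runs, the limit being the all-compound median minus 4 SD, cut at about 23% in these data, passing the limit was not always enough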;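 note: 0% = wells killed by 20 µM Hyamine and 100% = untreated DMSO cell wells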); details: CellTiter-Glo, 60 h, at 10 µM, stronger effect = lower value
[13] = growth suppression of PTEN-deleted HCT116, pilot screen, cell-based, HCT116 clonal line, CellTiter-Glo (AID 824;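 active = viability at or below 27.92% in each of two runs, the all-compound median minus 4 SD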;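 note: 0% = 20 µM Hyamine control and 100% = vehicle cell control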); details: 60 h, at 10 µM, stronger effect = lower value
[14] = inhibitors of the yeast RAM network, pilot screen, dse1pr::URA3 reporter, 5-FOA selection (AID 869;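 active = inhibition over a set limit, the all-compound mean plus 3 SD, in both replicate runs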;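 note: 0% = DMSO wells with no growth and 100% = 10 µM 1-NA-PP1 with full growth; RAM network block rescues cells from 5-FOA so hits raise OD615 growth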); details: S. cerevisiae dse1pr::URA3 5-FOA growth, OD615, 2 d; at 10 µM; stronger effect = higher value; strain carries analog-sensitive mutant Cbk1 kinase
[15] = RAM signaling pathway blockade in yeast – S. cerevisiae, Pdr1DBD-CYC8 efflux-inhibited sensitized strain, primary screen (AID 1298;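 active = RAM network inhibition above 8.4% in each of two replicates, 3 SD over the compound average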;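 note: 0% = DMSO untreated cells without growth and 100% = 10 µM 1-NA-PP1 full growth; higher means more yeast growth rescued from 5-FOA killing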); details: S. cerevisiae cbk1-as DSE1-URA3 strain, 5-FOA growth OD615, 2 d; at 50 µM; stronger effect = higher value
[16] = H69AR cells + 2 uM doxorubicin, measured here: viability with 2 uM doxorubicin, stronger effect = lower value
[17] = H69AR cells, compound alone cytotoxicity

CCCCSc1nc2c(cnn2-c2ccc(F)cc2)c(=O)[nH]1
74%: viability [6, 17]
93.5%: viability [1]
inactive: Her2 level [2] 92% | viability [3] 93.5% | viability [4] 96.2% | viability [5] 74% | differential viability (reversal) ([6]; H69AR cells + 2 uM doxorubicin) -10.8% | inhibition [7] -0.93% | inhibition [8] 0.5% | growth inhibition [9] -7.35% | growth inhibition [10] -3.62% | viability increase [11] -2.12% | viability [12] 104% | viability [13] 93.7% | inhibition [14] 1.85% | RAM network inhibition [15] 6.19%
84.9%: viability [6, 16]

Cc1cc(NC(=O)CSc2nc3c(c(=O)n2Cc2ccccc2)SC(C)C3)no1 (stereo not drawn)
92.1%: viability [6, 17]
104%: viability [1]
76.3%: viability [6, 16]
inactive: Her2 level [2] 106% | viability [3] 104% | viability [4] 74.5% | viability [5] 92.1% | differential viability (reversal) ([6]; H69AR cells + 2 uM doxorubicin) 15.8% | inhibition [7] -3.33% | inhibition [8] -1.83% | growth inhibition [9] -2.67% | growth inhibition [10] -0.455% | viability increase [11] -2.6% | viability [12] 100% | viability [13] 92.4% | inhibition [14] 2.35% | RAM network inhibition [15] 8.6%

Cn1cccc1Cc1nnc(SCC(=O)NCc2ccc(F)cc2)n1-c1ccc(F)cc1
94.5%: viability [1]
89%: viability [6, 17]
93%: viability [6, 16]
inactive: Her2 level [2] 108% | viability [3] 94.5% | viability [4] 80.9% | viability [5] 89% | differential viability (reversal) ([6]; H69AR cells + 2 uM doxorubicin) -4% | inhibition [7] -1.07% | inhibition [8] 13.3% | growth inhibition [9] -3.33% | growth inhibition [10] 8.56% | viability increase [11] -0.43% | viability [12] 97.6% | viability [13] 93.4% | inhibition [14] 2.13% | RAM network inhibition [15] 6.3%

COc1ccc(NC(=O)NCCN2C(=O)C3C4C=CC(C4)C3C2=O)cc1 (stereo not drawn)
inactive: Her2 level [2] 91% | viability [3] 96% | viability [4] 100% | viability [5] 101% | differential viability (reversal) ([6]; H69AR cells + 2 uM doxorubicin) 3.28% | inhibition [7] -1.33% | inhibition [8] 0.33% | growth inhibition [9] -5.58% | growth inhibition [10] 10.4% | viability increase [11] -0.53% | viability [12] 99.1% | viability [13] 94.5% | inhibition [14] 1.5% | RAM network inhibition [15] -1.15%
96%: viability [1]
101%: viability [6, 17]
97.5%: viability [6, 16]
